Experimental findings from PubChem BioAssay are described below.

Where “and” joins values, the source holds several entries; their conditions need not be identical. Identical values can stand only once. Calls of active or inactive are those of the source.

The target in one assay is Albumin (Bos taurus) (UniProt P02769). Put plainly: bovine serum albumin binders on microarray, profiling panel, artefact control for SMM control protein annotation, biochemical, small-molecule microarray, Alexa647 label, 635/667 nm fluorescence (AID 1118).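 Also: score merges 667 nm emission intensity and signal-to-noise per printed compound spot.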 The note with it: BSA-A647 binding, fluorescence 635 nm, higher = more signal.
A short description of assay [1]: small-molecule microarray binders of probe aXIP, primary screen, biochemical, NeuroSMM set, 635/667 nm fluorescence (AID 1119).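 Also: probe is the protein aXip251-270 applied at 1 µg/mL to compound-printed slides; binding of probe to printed compounds measured as 667 nm fluorescence plus signal to noise.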 The note with it: higher = more signal, called active from +8 up or from −8 down.
A short description of assay [2]: small-molecule binders of probe aNOTCH3, primary screen, biochemical, small-molecule microarray, 635/667 nm fluorescence (AID 1120).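 Also: probe is a biotin-tagged antibody raised against NOTCH3 rather than NOTCH3 protein; score merges spot fluorescence near 667 nm with spot signal to noise.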 The note with it: higher = more signal.
A short description of assay [3]: small-molecule binders of probe aNOTCH2, primary screen, biochemical, small-molecule microarray, 635/667 nm fluorescence (AID 1121).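 Also: score merges feature fluorescence read at 667 nm with its signal to noise.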 Conditions: higher = more signal.
Assay [4] has as its target Carbonic anhydrase 2 (Homo sapiens) (UniProt P00918). Put plainly: CAII small-molecule binders, profiling panel, biochemical, small-molecule microarray, Alexa647-labelled CAII (AID 1122). The note with it: CAII-A647 binding fluorescence, higher = more signal.
Assay [5] in a line: COS7 lysate on small-molecule microarray, probe aHis, 635 nm (AID 1123).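 Also: z-score combines 667nm fluorescence intensity with signal-to-noise per printed compound spot.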 The note with it: COS7 cell lysate, fluorescence, higher = more signal.
Assay [6] in a line: compound binding in COS7 lysate, probe aLAP1, primary screen, cell lysate, small-molecule microarray (AID 1124).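 Also: lysate comes from COS7 cells expressing LAP1 and is applied at 0.3 µg/mL; score merges spot fluorescence near 667 nm with signal-to-noise over triplicate slides.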 Conditions: probe aLAP1, fluorescence, higher = more signal.
The next assay relates to Sam68 (KHDRBS1). Put plainly: Sam68 small-molecule binders, primary screen, biochemical, small-molecule microarray, 635 nm fluorescence (AID 1125).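 Also: score merges 667 nm channel intensity with signal to noise over triplicate slides.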 The note with it: small-molecule microarray binding, higher = more signal.
The subject of assay [7] is Chordin-like protein 2 (CHRDL2). Put plainly: CHRDL2 small-molecule binders, primary screen, biochemical, small-molecule microarray, 635 nm fluorescence (AID 1126).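 Also: printed compound slides probed with Chrdl2 protein at 4 µg/mL for 1 h at 4 C; score merges 667 nm emission intensity with signal to noise over three replicate slides.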 Conditions: small-molecule microarray binding, fluorescence 635 nm; higher = more signal.
For assay [8], the target named is Concanavalin-A (Canavalia ensiformis) (UniProt P02866). Put plainly: ConA small-molecule binders, primary screen, artefact control for SMM control protein annotation, biochemical, small-molecule microarray, Alexa647 label, 635 nm (AID 1127).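 Also: z combines 667 nm emission intensity with signal-to-noise across three replicate slides.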 Conditions: ConA-A647 binding fluorescence, higher = more signal.
Concanavalin-A (Canavalia ensiformis), sequence (P02866 whole entry, looked up): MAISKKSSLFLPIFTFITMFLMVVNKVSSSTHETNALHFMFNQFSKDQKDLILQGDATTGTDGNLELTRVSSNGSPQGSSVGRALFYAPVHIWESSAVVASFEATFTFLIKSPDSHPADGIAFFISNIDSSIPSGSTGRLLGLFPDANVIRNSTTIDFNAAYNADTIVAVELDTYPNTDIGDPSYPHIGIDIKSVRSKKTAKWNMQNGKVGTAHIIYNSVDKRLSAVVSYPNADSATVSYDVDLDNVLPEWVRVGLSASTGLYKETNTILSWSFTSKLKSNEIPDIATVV

Albumin (Bos taurus), sequence (P02769 whole entry, looked up): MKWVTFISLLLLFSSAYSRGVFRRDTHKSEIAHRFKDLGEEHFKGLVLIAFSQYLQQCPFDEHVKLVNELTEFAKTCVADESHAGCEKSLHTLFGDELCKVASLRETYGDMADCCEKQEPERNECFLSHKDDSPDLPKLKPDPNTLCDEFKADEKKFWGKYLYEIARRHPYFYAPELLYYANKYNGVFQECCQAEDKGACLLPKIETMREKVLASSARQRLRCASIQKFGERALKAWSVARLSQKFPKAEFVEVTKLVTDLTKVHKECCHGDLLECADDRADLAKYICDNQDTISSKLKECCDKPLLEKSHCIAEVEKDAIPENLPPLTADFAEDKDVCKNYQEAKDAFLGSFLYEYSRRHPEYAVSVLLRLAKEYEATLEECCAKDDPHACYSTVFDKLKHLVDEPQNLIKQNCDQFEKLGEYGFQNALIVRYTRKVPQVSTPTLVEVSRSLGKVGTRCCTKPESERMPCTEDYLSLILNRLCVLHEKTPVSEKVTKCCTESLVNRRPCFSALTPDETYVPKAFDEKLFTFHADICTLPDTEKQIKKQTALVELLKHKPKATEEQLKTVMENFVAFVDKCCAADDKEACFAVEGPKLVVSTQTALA

Regarding `COC(=O)C1=C(C)N(Cc2ccccc2)C2=C(C(C)=O)[C@H](c3ccccc3)[C@@](O)(C(=O)OC)C(=O)N2[C@@H]1c1ccccc1`, the composite z-score was 0.695 and -0.583 with Albumin (Bos taurus); -0.0362 and -0.182 in assay [2]; -0.0907 and -0.124 in assay [3]; 0.301 and -0.459 in assay [4]; 0.275 and -0.666 in assay [5]; -0.209 and -0.312 in assay [6]. Further, the composite z-score in the assay on Sam68 (KHDRBS1) is 1.17 and -1.23; in assay [7], 0.564 and 0.437; in assay [8], 0.365 and -0.139. The composite Z-score in assay [1] was 0.124 (inactive) and 0.115 (inactive).

Regarding `C=CCN(C(=O)C(c1cccs1)N(C(=O)/C=C\C(=O)O)c1ccc(CCO)cc1)C(C)(C)C` (stereo not given), the composite z-score with Albumin (Bos taurus) is 0.779 and 0.432; in assay [2], -0.312 and -0.448; in assay [3] it was -0.0708 and -0.0924; in assay [4], 0.663 and 0.867; in assay [5], 2.45 and 2.51; in assay [6], 0.904 and 1.16. The composite z-score was -0.847 and -1.43 with Sam68 (KHDRBS1); -1.74 and -2.91 in assay [7]; -0.941 and -0.744 in [8]. Also, the composite Z-score in assay [1] was -0.374 (inactive) and -0.419 (inactive).

For the molecule `C[C@@H]1CC[C@H]2C(=O)NC[C@@H](O)CN2[C@H]1c1ccc(Br)cc1`, the composite z-score with Albumin (Bos taurus) was 0.446 and -0.624; in assay [2], -0.0598 and -0.207; in [3], -0.14 and -0.046; in [4] it was 0.702 and -0.138; in assay [5], 0.703 and 0.229; in assay [6] it was -0.172 and -0.0957. Moreover, the composite z-score in the assay with Sam68 (KHDRBS1) is -0.46 and 0.119; in assay [7], -0.119 and 0.127; in assay [8] it was 0.407 and -0.416. Further, the composite Z-score in [1] was -0.312 (inactive) and 0.171 (inactive).

With `C=CCN(C(=O)C(c1cccs1)N(C(=O)/C=C\C(=O)O)c1ccc(CCO)cc1)c1ccc(OC)cc1` (stereo not given), the composite z-score in the assay with Albumin (Bos taurus) is 0.254 and -1.1; in assay [2] it was -0.299 and -0.451; in assay [3], -0.164 and -0.19; in assay [4], 0.89 and -0.733; in [5] it was -0.416 and -1.29; in assay [6], -1.17 and 0.112. Further, the composite z-score is -1.79 and -2.22 with Sam68 (KHDRBS1); -1.65 and -3.12 in assay [7]; -1.33 and -2.24 in assay [8]. In [1], the composite Z-score was -0.16 (inactive) and -0.902 (inactive).

As to `COC(=O)CC=C[C@@H](C)[C@@H](CO)NS(=O)(=O)c1ccc(C)cc1`, the composite z-score in the assay with Albumin (Bos taurus) was 0.0833 and -0.252; in assay [2], -0.0391 and 0.111; in assay [3], -0.0703 and -0.14; in assay [4] it was -0.121 and 0.0581; in assay [5], -0.114 and 0.0271; in assay [6], -0.144 and -0.481. Also, the composite z-score in the assay on Sam68 (KHDRBS1) was -0.182 and 0.567; in [7] it was 0.696 and 1.03; in assay [8], -0.213 and -0.52. Further, the composite Z-score in assay [1] is 0.105 (inactive) and 0.309 (inactive).

With `Cc1ccc(S(=O)(=O)N[C@H]2COC(=O)[C@@H](C)COC(=O)[C@H](C)NC(=O)CC=C[C@H]2C)cc1`, the composite z-score with Albumin (Bos taurus) is -0.965; in [2], -0.0931; in assay [3], -0.14; in assay [4], -0.338; in assay [5], -0.49; in [6], -0.34. For the same molecule, the composite z-score in the assay on Sam68 (KHDRBS1) is 0.122; in [7] it was 0.954; in assay [8], -0.681. Besides, the composite Z-score in [1] was 1.17 (inactive).

Consider `C[N+](C)(C)CCCCCCNC(=O)[C@H]1C[C@H]2C(=O)N[C@@H](CCCC[N+](C)(C)C)C(=O)N2[C@H]1c1cccc(OCCO)c1`, for which the composite z-score was -0.239 and -0.101 in the assay with Albumin (Bos taurus); -0.0647 and 0.203 in [2]; -0.148 and 0.046 in assay [3]; 0.655 and 0.419 in assay [4]; 0.897 and 0.214 in [5]; 0.479 and 0.285 in assay [6]. Also, the composite z-score in the assay on Sam68 (KHDRBS1) is 0.861 and 0.669; in assay [7], 1.22 and 1.04; in assay [8] it was 0.606 and 0.352. In assay [1], the composite Z-score is 0.891 (inactive) and -0.166 (inactive).

For `C#CCCCON=C1C[C@@H](O)[C@@H](O)[C@@H]2[C@@H]3C(=O)N(C4CCCCC4)C(=O)[C@@H]3CC[C@H]12`, the composite z-score is 0.691 in the assay with Albumin (Bos taurus); -0.0006 in assay [2]; -0.11 in assay [3]; 0.508 in assay [4]; 0.186 in assay [5]; 0.806 in [6]. Besides, the composite z-score in the assay with Sam68 (KHDRBS1) was 0.866; in [7], -0.133; in assay [8], 1.15. Further, in [1], the composite Z-score is -0.393 (inactive).

With `COC(=O)C1=C(C)N(Cc2ccccc2)C2=C3C(=O)N(C)C(=O)[C@@H]3[C@@](O)(C(=O)OC)C(=O)N2[C@@H]1c1ccccc1`, the composite z-score was 0.0056 and 0.0685 in the assay with Albumin (Bos taurus); 0.134 and -0.101 in [2]; -0.151 and -0.0619 in [3]; 0.422 and -0.123 in [4]; -0.332 and -0.0088 in assay [5]; 1.36 and 0.499 in assay [6]. The composite z-score was -0.239 and 0.267 with Sam68 (KHDRBS1); 0.37 and 0.38 in [7]; 0.17 and 0.178 in assay [8]. The composite Z-score in assay [1] was 0.204 (inactive) and -0.12 (inactive).

On to `CCOC(=O)[C@H](CC(C)C)NC(=O)CCC1CC(OC(=O)NCc2cccc3ccccc23)CC2(CCCC(COC(=O)NCc3ccccc3)O2)O1` (stereo not given in full), for which the composite z-score with Albumin (Bos taurus) was -0.294; in assay [2] it was -0.155; in assay [3], -0.152; in assay [4], -0.3; in [5], 0.043; in assay [6], -0.384. For the same molecule, the composite z-score is -0.903 with Sam68 (KHDRBS1), -0.139 in assay [7] and -0.68 in [8]. Further, the composite Z-score in assay [1] was -0.19 (inactive).

Regarding `C=CCN(CCCC)C(=O)C(c1cccs1)N(C(=O)/C=C\C(=O)O)c1c(Cl)cccc1CO` (stereo not given), the composite z-score with Albumin (Bos taurus) is -0.854 and -0.198; in assay [2], -0.589 and -0.431; in [3] it was -0.162 and -0.147; in [4], -0.3 and 0.0384; in [5], -0.99 and -0.632; in assay [6] it was -0.307 and 0.993. Further, the composite z-score in the assay with Sam68 (KHDRBS1) was -0.843 and -1.73; in assay [7] it was -4.02 and -2.94; in [8], -3.43 and -2.5. Moreover, the composite Z-score in [1] was -0.089 (inactive) and 0.339 (inactive).

Turning to `CCN1C(=O)[C@H]2[C@H]3[C@H](O)[C@H](O)CC(=NOC)[C@@H]3CC[C@H]2C1=O`, the composite z-score was -0.311 with Albumin (Bos taurus); 0.0297 in assay [2]; -0.0681 in assay [3]; -0.317 in assay [4]; -0.417 in assay [5]; -0.375 in assay [6]. The composite z-score in the assay on Sam68 (KHDRBS1) is -0.478; in [7], 0.508; in assay [8] it was -0.0569. The composite Z-score in assay [1] was -0.791 (inactive).

Regarding `COC(=O)C1=C(C)N(Cc2ccccc2)[C@]23O[C@](C(=O)OC)(C(=O)N2[C@@H]1c1ccccc1)[C@H]1C(=O)N(c2ccccc2)C(=O)[C@H]13`, the composite z-score with Albumin (Bos taurus) is 0.692 and 0.614; in assay [2], 0.121 and 0.024; in assay [3], 0.0793 and -0.0321; in assay [4], 0.306 and 0.428; in assay [5], 1.05 and -0.39; in assay [6], 0.294 and 0.526. For the same molecule, the composite z-score in the assay with Sam68 (KHDRBS1) was 0.682 and 0.308; in [7], 0.223 and 0.523; in assay [8], 0.838 and 0.0089. The composite Z-score in [1] was -0.119 (inactive) and -0.275 (inactive).

With `CC(=O)OC[C@H]1O[C@H](C#CC(C)(C)C)C=C[C@@H]1OC(C)=O`, the composite z-score is 0.895 with Albumin (Bos taurus); 0.116 in assay [2]; -0.0649 in assay [3]; 0.813 in assay [4]; 1.6 in [5]; 0.164 in assay [6]. Also, the results for the composite z-score (in the assay with Sam68 (KHDRBS1); in assay [7]; in assay [8]) were 1.22, 0.411 and 1.09, respectively. Further, the composite Z-score in [1] is -0.0921 (inactive).

In the case of `C=CCN(C(=O)C1N(c2ccc(CCO)cc2)C(=O)C2C(C(=O)O)C3C=CC21O3)c1ccc(OC)cc1` (stereo not given), the composite z-score is -0.326 and -0.0621 with Albumin (Bos taurus); -0.285 and -0.585 in [2]; -0.14 and -0.0932 in assay [3]; 0.93 and 0.471 in assay [4]; -0.188 and -0.412 in assay [5]; -0.0393 and -0.133 in assay [6]. In addition, the composite z-score with Sam68 (KHDRBS1) was 0.0118 and -1.55; in assay [7] it was -0.726 and -2.53; in assay [8], 0.287 and -1.64. In assay [1], the composite Z-score was -0.177 (inactive) and -0.773 (inactive).
